Assay results from PubChem BioAssay (EPA / NIEHS).
Where “and” joins values, the source holds several entries; their conditions need not be identical. Equal values may be shown once. The source holds several records for some structures; these can differ, active in one and inactive in another. Calls of active or inactive are those of the source. How the source made its calls: active means hit-call score of the fitted dose curve at least 0.9, where 1 is the maximum; inactive means score below 0.9.

Legend:
[1] = read-out: Human Leukocyte Antigen - DR isotype (HLADR), HLA-DRA (gene 3122); experiment: BSK_CASM3C_HLADR: BioMAP Diversity Plus: CASM3C Assay for Human Leukocyte Antigen - DR isotype (HLADR) Biomarker Activity (AID 2283043); details: primary human coronary artery smooth muscle cells; actives raise or lower the signal;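 further: cell-surface HLA-DR protein level quantified by ELISA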
[2] = read-out: Macrophage colony-stimulating factor (MCSF), CSF1 (gene 1435); experiment: BSK_CASM3C_MCSF: BioMAP Diversity Plus: CASM3C Assay for Macrophage colony-stimulating factor (MCSF) Biomarker Activity (AID 2283044); details: primary human coronary artery smooth muscle cells; actives raise or lower the signal;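 further: M-CSF protein amount quantified by ELISA after 24 h exposure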
[3] = read-out: Low-density lipoprotein receptor (LDLR), LDLR (gene 3949); experiment: BSK_CASM3C_LDLR: BioMAP Diversity Plus: CASM3C Assay for Low-density lipoprotein receptor (LDLR) Biomarker Activity (AID 2283045); details: primary human coronary artery smooth muscle cells; actives raise or lower the signal;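 further: LDLR protein level on the cell surface quantified by ELISA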
[4] = read-out: Monocyte Chemoattractant Protein-1 (MCP1), CCL2 (gene 6347); experiment: BSK_CASM3C_MCP1: BioMAP Diversity Plus: CASM3C Assay for Monocyte Chemoattractant Protein-1 (MCP1) Biomarker Activity (AID 2283046); details: primary human coronary artery smooth muscle cells; actives raise or lower the signal;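 further: MCP-1 level quantified by ELISA 24 h after dosing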
[5] = BSK_CASM3C_Proliferation: Cell Proliferation Assessment in the BioMAP Diversity Plus: CASM3C Assay (AID 2283047); details: primary human coronary artery smooth muscle cells;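 further: sulforhodamine B total protein stain as relative cell number at 560 nm; sub-confluent cells exposed 48 h before staining; fitted both ways against DMSO so gain or loss of cell number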
[6] = read-out: Monokine induced gamma interferon (MIG), CXCL9 (gene 4283); experiment: BSK_CASM3C_MIG: BioMAP Diversity Plus: CASM3C Assay for Monokine induced gamma interferon (MIG) Biomarker Activity (AID 2283048); details: primary human coronary artery smooth muscle cells; actives raise or lower the signal;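 further: MIG protein level measured by ELISA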
[7] = read-out: serum amyloid A (SAA), SAA1 (gene 6288); experiment: BSK_CASM3C_SAA: BioMAP Diversity Plus: CASM3C Assay for serum amyloid A (SAA) Biomarker Activity (AID 2283049); details: primary human coronary artery smooth muscle cells; actives raise or lower the signal;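 further: SAA protein level quantified by ELISA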
[8] = BSK_CASM3C_SRB: Viability Assessment in the BioMAP Diversity Plus: CASM3C Assay (AID 2283050); details: primary human coronary artery smooth muscle cells;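 further: total protein by SRB staining as cytotoxicity measure in parallel cultures; cells exposed to compound for 24 h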
[9] = read-out: Thrombomodulin, THBD (gene 7056); experiment: BSK_CASM3C_Thrombomodulin: BioMAP Diversity Plus: CASM3C Assay for Thrombomodulin Biomarker Activity (AID 2283051); details: primary human coronary artery smooth muscle cells; actives raise or lower the signal;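 further: thrombomodulin protein level measured by ELISA 24 h after dosing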
[10] = read-out: Tissue Factor, F3 (gene 2152); experiment: BSK_CASM3C_TissueFactor: BioMAP Diversity Plus: CASM3C Assay for Tissue Factor Biomarker Activity (AID 2283052); details: primary human coronary artery smooth muscle cells; actives raise or lower the signal;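 further: cell surface tissue factor protein level read by ELISA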
[11] = read-out: Urokinase-type plasminogen activator receptor (uPAR), PLAUR (gene 5329); experiment: BSK_CASM3C_uPAR: BioMAP Diversity Plus: CASM3C Assay for Urokinase-type plasminogen activator receptor (uPAR) Biomarker Activity (AID 2283054); details: primary human coronary artery smooth muscle cells; actives raise or lower the signal;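 further: cell-surface uPAR protein level quantified by ELISA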
[12] = read-out: Vascular cell adhesion molecule 1 (VCAM1), VCAM1 (gene 7412); experiment: BSK_CASM3C_VCAM1: BioMAP Diversity Plus: CASM3C Assay for Vascular cell adhesion molecule 1 (VCAM1) Biomarker Activity (AID 2283055); details: primary human coronary artery smooth muscle cells; actives raise or lower the signal;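 further: VCAM-1 protein level quantified by ELISA on the cells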
[13] = read-out: Collagen III, COL3A1 (gene 1281); experiment: BSK_hDFCGF_CollagenIII: BioMAP Diversity Plus: hDFCGF Assay for Collagen III Biomarker Activity (AID 2283056); details: primary human foreskin fibroblasts; actives raise or lower the signal
Summary of the method: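 Cells: human foreskin fibroblasts, primary. Dosing followed by 24 h incubation, then ELISA for collagen III. Both increases and decreases scored relative to DMSO.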

[14] = read-out: Epidermal growth factor receptor (EGFR), EGFR (gene 1956); experiment: BSK_hDFCGF_EGFR: BioMAP Diversity Plus: hDFCGF Assay for Epidermal growth factor receptor (EGFR) Biomarker Activity (AID 2283057); details: primary human foreskin fibroblasts; actives raise or lower the signal
Summary of the method: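 Measured by ELISA: EGFR levels on primary human foreskin fibroblasts 24 h after chemical treatment, analysed relative to DMSO with bidirectional fitting.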

[15] = read-out: Interleukin-8 (IL8), CXCL8 (gene 3576); experiment: BSK_hDFCGF_IL8: BioMAP Diversity Plus: hDFCGF Assay for Interleukin-8 (IL8) Biomarker Activity (AID 2283058); details: primary human foreskin fibroblasts; actives raise or lower the signal
Summary of the method: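 IL-8 levels from compound-treated primary human fibroblasts were read by ELISA at 24 h, with DMSO serving as baseline for bidirectional fitting.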

[16] = read-out: Macrophage colony-stimulating factor (MCSF), CSF1 (gene 1435); experiment: BSK_hDFCGF_MCSF: BioMAP Diversity Plus: hDFCGF Assay for Macrophage colony-stimulating factor (MCSF) Biomarker Activity (AID 2283060); details: primary human foreskin fibroblasts; actives raise or lower the signal
Summary of the method: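 M-CSF levels, determined by ELISA, are taken at 24 h after dosing human skin fibroblasts. Responses in either direction are fitted with DMSO serving as the baseline.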

[17] = BSK_hDFCGF_SRB: Viability Assessment in the BioMAP Diversity Plus: hDFCGF Assay (AID 2283061); details: primary human foreskin fibroblasts;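 further: cells exposed to compound for 24 h before the read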
Summary of the method: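 Cells were dosed with test chemical, cultured 24 h, fixed with 10% TCA, then stained with 0.1% SRB and read at 560 nm. The fibroblasts were human foreskin primary cells, and DMSO served as baseline.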

[18] = read-out: TIMP metallopeptidase inhibitor 1 (TIMP1), TIMP1 (gene 7076); experiment: BSK_hDFCGF_TIMP1: BioMAP Diversity Plus: hDFCGF Assay for TIMP metallopeptidase inhibitor 1 (TIMP1) Biomarker Activity (AID 2283062); details: primary human foreskin fibroblasts; actives raise or lower the signal
Summary of the method: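 Fibroblasts from human foreskin are treated with test chemical and harvested at 24 h. TIMP-1 is quantified by ELISA, and gain or loss of signal is scored against DMSO.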

[19] = read-out: Interferon-gamma inducible Protein 10 (IP10), CXCL10 (gene 3627); experiment: BSK_hDFCGF_IP10: BioMAP Diversity Plus: hDFCGF Assay for Interferon-gamma inducible Protein 10 (IP10) Biomarker Activity (AID 2283053); details: primary human foreskin fibroblasts; actives raise or lower the signal
Summary of the method: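 IP-10 levels, quantified by ELISA, are taken from human foreskin fibroblast cultures 24 h after chemical treatment, with DMSO serving as negative control and baseline for bidirectional analysis.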

[20] = BSK_hDFCGF_Proliferation: Cell Proliferation Assessment in the BioMAP Diversity Plus: hDFCGF Assay (AID 2283059); details: primary human foreskin fibroblasts;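 further: curves fitted for both rise and fall of signal versus DMSO baseline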
Summary of the method: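 Steps: dose primary human dermal fibroblasts (foreskin); […] fix in 10% TCA; stain with 0.1% SRB; read 560 nm; fit gain or loss of signal against DMSO.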

Measured: AC50

O=C(CC(=O)C(F)(F)C(F)(F)C(F)(F)F)c1cccs1
inactive: [9] | [10] | [13] | [14] | [15] | [16] | [17] | [18]
active: [1] 47.3 µM and 50.5 µM | [2] 45.2 µM and 48.9 µM | [3] 40.2 µM and 32.8 µM | [4] 45.5 µM and 45.9 µM | [5] 30 µM and 24.6 µM | [6] 42 µM and 50.2 µM | [7] 41.2 µM and 43.4 µM | [8] 45.6 µM and 44.6 µM | [9] 54.4 µM | [11] 51.8 µM and 50.9 µM | [12] 40.6 µM and 38.2 µM

OCC(CO)(CBr)CBr
not listed: [20]
inactive: all other assays above

Cc1[nH]nc2c1N=C(c1ccccc1Cl)c1cc([N+](=O)[O-])ccc1N2
active: [1] 8.7 µM | [2] 0.581 µM | [5] 0.807 µM | [6] 7.47 µM | [7] 0.641 µM | [12] 9.37 µM | [14] 20 µM
not listed: [20]
inactive: all other assays above

CN(Cc1cnc2nc(N)nc(N)c2n1)c1ccc(C(=O)N[C@@H](CCC(=O)O)C(=O)O)cc1
inactive: [1] | [2] | [3] | [4] | [5] | [6] | [7] | [8] | [9] | [10] | [19] | [11] | [12] | [13] | [14] | [15] | [20] | [16] | [17] | [18]
active: [16] 2.65 µM

O=P(O)(O)CCC(F)(F)C(F)(F)C(F)(F)C(F)(F)C(F)(F)C(F)(F)F
active: [20] 15.8 µM and 19.1 µM
not listed: [19]
inactive: all other assays above

CCCCC(CC)C(=O)OCCOCCOCCOCCOC(=O)C(CC)CCCC (stereo not given)
active: [16] 20 µM
not listed: [20]
inactive: all other assays above

O=C(O)C(F)(F)OC(F)(F)C(F)(F)OC(F)(F)C(F)(F)OC(F)(F)C(F)(F)C(F)(F)C(F)(F)F
active: [2] 48.1 µM | [3] 46.1 µM and 55.2 µM | [5] 51.1 µM and 56.6 µM | [7] 43.5 µM | [8] 55.1 µM and 45.3 µM | [19] 10.1 µM and 9.36 µM | [12] 24.8 µM and 30 µM | [13] 10.9 µM and 9.27 µM | [15] 21.9 µM and 21.2 µM | [16] 11.6 µM and 10.5 µM | [17] 8.7 µM and 8.8 µM | [18] 10.6 µM and 8.08 µM
inactive: [1] | [2] | [4] | [6] | [7] | [9] | [10] | [11] | [14]

C[C@]12CC[C@@H]3c4ccc(O)cc4CC[C@H]3[C@@H]1C[C@@H](O)[C@@H]2O
active: [2] 8.12 µM
not listed: [20]
inactive: all other assays above

CN(CCO)S(=O)(=O)C(F)(F)C(F)(F)C(F)(F)C(F)(F)C(F)(F)C(F)(F)C(F)(F)C(F)(F)F
active: [6] 0.0293 µM | [16] 0.0414 µM
inactive: [1] | [2] | [3] | [4] | [5] | [6] | [7] | [8] | [9] | [10] | [19] | [11] | [12] | [13] | [14] | [15] | [20] | [16] | [17] | [18]

COCN(COC)c1nc(N(COC)COC)nc(N(COC)COC)n1
not listed: [19]
inactive: all other assays above

OCC(F)(F)C(F)(F)C(F)(F)C(F)(F)C(F)(F)C(F)(F)C(F)(F)C(F)(F)C(F)(F)C(F)(F)C(F)(F)F
active: [13] 58 nM and 74.1 nM
not listed: [20]
inactive: all other assays above

N=C(N)c1ccc(OCCCCCOc2ccc(C(=N)N)cc2)cc1
inactive: [3] | [4] | [6] | [7] | [8] | [9] | [10] | [12] | [13]
active: [1] 17.5 µM | [2] 15 µM | [5] 12.4 µM | [19] 17.5 µM | [14] 29.1 µM | [15] 20.9 µM | [20] 12.1 µM | [16] 20.6 µM | [17] 25.8 µM | [18] 27.2 µM

O=C1NS(=O)(=O)c2ccccc21
active: [12] 0.15 µM
inactive: [1] | [2] | [3] | [4] | [5] | [6] | [7] | [8] | [9] | [10] | [19] | [11] | [12] | [13] | [14] | [15] | [16] | [17] | [18]

CC[N+](CC)(CC)Cc1ccccc1
not listed: [19]
inactive: all other assays above

CC1=NN(c2ccccc2)C(=O)C1
active: [9] 9.62 µM
inactive: all other assays above

CCOC(=O)CN[C@@H](C(=O)N1CC[C@H]1C(=O)NCc1ccc(/C(N)=N/O)cc1)C1CCCCC1
not listed: [19]
inactive: all other assays above

C=COC(=O)C(C)(C)CCCCCC
inactive: [3] | [7] | [9] | [14]
active: [1] 35.9 µM | [2] 32 µM | [4] 20 µM | [5] 37.8 µM | [6] 32.6 µM | [8] 31.9 µM | [10] 20 µM | [11] 20 µM | [12] 33.2 µM | [13] 31.2 µM | [15] 31 µM | [20] 31.7 µM | [16] 35 µM | [17] 37.5 µM | [18] 28.5 µM

COc1cc(OC)nc(NC(=O)NS(=O)(=O)Nc2ccccc2C(=O)N(C)C)n1
not listed: [20]
inactive: all other assays above

Oc1ccc(Cc2ccccc2O)cc1
inactive: [1] | [2] | [3] | [4] | [5] | [6] | [7] | [8] | [9] | [10] | [11] | [12] | [13] | [14] | [15] | [16] | [17] | [18]
active: [1] 10.8 µM | [12] 3.97 µM

CCCCc1oc2ccccc2c1C(=O)c1cc(I)c(OCCN(CC)CC)c(I)c1
active: [1] 5.94 µM | [2] 22 µM | [3] 27.2 µM | [4] 25.1 µM | [5] 8.1 µM | [6] 24 µM | [7] 12.4 µM | [8] 18.9 µM | [9] 27.9 µM | [10] 24 µM | [11] 13.7 µM | [12] 25.3 µM | [13] 7.23 µM | [15] 10.3 µM | [20] 3.97 µM | [16] 6.99 µM | [17] 4.64 µM | [18] 9.35 µM
inactive: [14]
